From PubChem
Pf growth 96h: P. falciparum growth inhibition at 96 hour, primary screen for plastid delayed-death inhibitors | AID 504834 | 320,000 compounds, 6.9% hits | P. falciparum luciferase reporter growth, 96 h | Potency, µM (doses to about 28.7 µM), for inactives: top-dose activity change, negative = inhibition, actives largely listed as inhibitors; note: potency is the fitted concentration of half-maximal effect; % is set by controls: 0 for no effect and ±100 for the full control effect
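Readout is luminescence from an integrated firefly luciferase in P. falciparum. Red cells, 2% hematocrit and 0.05% parasitemia final, were cultured with compound through two parasite generations (96 hours) at 37 C, 5% CO2.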
Cycloheximide cs: counter-screen hit for Shiga toxin inhibitors, cycloheximide; 300,000 compounds, 12% hits; cell reporter, cycloheximide protein synthesis inhibition counterscreen; max response, %; in the data active = max response mostly above about 13%, no sharp cut-off; inactive = mostly below about 14%; note: read at 38.3 µM for the half of the compounds with a filed dose; 0% is about no effect
NS1 inh: inhibitors of influenza NS1 protein function. Potency, µM (top dose mostly 46.1 µM), without a hit: at the top dose activity, positive = more growth. 270,000 compounds, 0.4% hits; calls by dose curve; note: potency is the fitted concentration of half-maximal effect; actives are rising curves; nearly all actives have a fitted effect of over 50% in size
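Growth recovery, yeast-based: influenza A NS1 expressed in S. cerevisiae causes slow growth, and suppressors are detected by OD600. The parent strain without NS1 is used as positive control.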
Shiga toxin inh: Shiga toxin inhibition | inhibition, % at 38.7 µM | 290,000 compounds, 9.2% hits | Vero cells, Shiga toxin protein synthesis inhibition reporter; in the data active = inhibition mostly above about 28%, no sharp cut-off; inactive = mostly below about 43%; note: 0% is about no effect
Pf growth 48h: P. falciparum growth inhibition at 48 hours (one generation); P. falciparum luciferase growth in erythrocytes, 48 h; AID 504832; Potency, µM (series often up to 28.7 µM), inactives show at the highest dose activity change, negative = inhibition, hits mostly inhibitors; 310,000 compounds, 5.9% hits; note: potency is the fitted concentration of half-maximal effect; % is set by controls: 0 for no effect and ±100 for the full control effect
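Compounds are pin-transferred into medium, infected erythrocytes (2% hematocrit, 0.1% parasitemia final) are added, and plates sit one parasite generation at 37 C in 5% CO2. Detection reagent is then added and luminescence measured.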
An asterisk follows results filed as active; ? = inconclusive; · = no result given; [ ] = another dose, or the depositor's remark. Most compounds without a hit are left out; they make up all but 21% or so of the library. Unless noted, calls come from the whole dose curve; as a rule, active = well fitted inhibition curve with a large enough effect; inconclusive = small, poorly fitted or top-dose-only effect, or another doubt; inactive = no such curve, though single readings can be large or run the other way.

SMILES	Pf growth 96h	Cycloheximide cs	NS1 inh	Shiga toxin inh	Pf growth 48h
O=C(C[n+]1cccc(CNC(=O)c2ccc(OC(F)F)cc2)c1)Nc1ccccc1Cl	?	-1	2%	-14	13µM*
COc1ccc(-c2cnc(N)n2C)cc1	?	2	0%	10	3%
CCc1ccc(C(C(=O)NC2CCCC2)N(C(=O)c2csnn2)C2CC2)cc1 (configuration not stated)	?	-5	-3%	-7	-18%
CCOC(=O)c1c(C)[nH]c(C(=O)Nc2ccc3c(c2)OCO3)c1C	?	41*	-18%	53*	103%
COc1ccc(C)cc1NC(=O)COC(=O)c1ccc2c(c1)OCO2	5%	·	·	·	-12%
Cc1nc2nc3c(c(=O)n2[nH]1)CCC3	24%	-4	4%	-7	-12%
N#Cc1c(N)nc2c(c1N)CC(COc1ccccc1)O2 (configuration not stated)	10%	37*	1%	52*	39%
CC1=C(C)C(=O)NC(Nc2nc(C)c3cc(C)cc(C)c3n2)N1 (configuration not stated)	·	·	-7%	·	·
COc1cc2[nH]c3c(N4CCN(c5ccccn5)CC4)ncnc3c2cc1OC	15µM*	-4	-35%	-8	9.3µM*
CCC(NC(=O)c1cc(COc2cncc(Cl)c2)on1)c1ccncc1 (configuration not stated)	?	-3	3%	1	8%
O=C(O)c1cc2ccccc2c(S(=O)(=O)O)c1O	·	·	0%	·	·
COc1ccc(C)c2sc(N(CCCN(C)C)C(=O)c3ccc4c(c3)OCCO4)nc12	8.3µM*	·	·	·	9.3µM*
CCc1ccc(-c2cc3c(=O)n(CC(=O)NCCCN4CCN(CC)CC4)nc(C)n3n2)cc1	-22%	11	5%	3	?
CCN(CC1CCCO1)C(=O)c1cc(COc2ccc(F)cc2F)on1 (configuration not stated)	141%	7	-2%	17	51%
O=C(Cc1csc(N2CCOCC2)n1)N/N=C/c1ccccc1C(=O)O	17%	-3	1%	-4	4%
CC(C)(C)Nc1nc(N2CCCC2)nc(N2CCCC2)n1	-14%	-2	-103%	15	?
Oc1ccc2ccccc2c1N=Nc1ccccn1	6.6µM*	15	-181%	18	?
O=C(NCCCN1CCCC1=O)c1ccc2c(c1)OCO2	?	15*	-2%	59*	45%
O=C(Nc1ccc(N2C(=O)CCC2=O)cc1Cl)c1cccs1	26%	11	-1%	10	21%
COC(=O)C1=C(C)N(C)C(C)=C(C(=O)OC)C1c1ccc(Cl)cc1	10µM*	-2	-12%	-12	?
O=C(c1ccco1)N1CCN(c2ccc(Cl)c(Cl)c2)CC1	·	·	-73%	·	·
COc1ccc(C(=O)NCCCNC(=O)c2ccccn2)cc1Br	-3%	-2	-2%	-12	6%
COc1cccc(CN(CC(=O)NCc2ccc(F)cc2)C(=O)c2ccco2)c1	24%	-6	6%	-2	-2%
CCc1ccccc1N1CCN(S(=O)(=O)c2cc(OC)ccc2OC)CC1	10µM*	-1	-9%	-7	-12%
COC(=O)c1ccc(NC(=O)c2ccccc2SC)cc1	96%	27*	-43%	46*	66%
SMILES	Pf growth 96h	Cycloheximide cs	NS1 inh	Shiga toxin inh	Pf growth 48h
C[C@]12C(=O)N(c3cccc(Cl)c3)C(=O)N1[C@H]1c3ccccc3OC[C@@H]1[C@H]2c1ccccc1	10µM*	1	-14%	1	0%
CC(C)(C)c1ccc(OCCNC(=S)NC(=O)c2cccnc2)cc1	-6%	2	15%	22	?
CCOC(=O)C1(Cc2ccccc2C)CCCN(C(=O)c2ccc3nccnc3c2)C1 (configuration not stated)	-23%	-3	-2%	-6	13µM*
O=C(c1cccs1)N1CCCC(c2nc3c(nnn3Cc3ccccc3)c(=O)[nH]2)C1 (configuration not stated)	5.9µM*	-4	3%	-5	8.3µM*
Cc1ccc(NC(=O)CCN2C(=O)C3CCCCC3C2=O)cc1[N+](=O)[O-] (configuration not stated)	14%	·	·	·	1%
COc1ccc(N=c2scc(-c3ccc(OC)cc3)n2CCO)cc1	15%	30*	-11%	63	16%
C=CCN(c1ccccc1)S(=O)(=O)c1cccc(C(=O)N2CC(C)CC(C)C2)c1 (configuration not stated)	?	-2	-24%	4	?
c1cncc(-c2nc(-c3ccc4c(c3)OCCO4)cs2)c1	-66%	63*	-68%	128*	-5%
Cc1ccc(C(=O)/C=C/c2ccco2)c(O)c1	7%	37*	6%	56*	97%
COc1ccccc1NS(=O)(=O)c1ccc2c(c1)n(C)c(=O)n2C	?	2	-5%	-7	·
Cc1ccc(Nc2cc(C)nn2-c2nc(C)cc(C)n2)cc1	·	7	-154%	-17	3.7µM*
COC(=O)[C@H](Cc1ccccc1)[C@@H](C)OS(N)(=O)=O	2%	-2	-3%	-4	7%
CCc1noc(C)c1C(=O)N(C)CC(=O)Nc1ccc(OC)cc1	39%	·	·	·	7%
CC(=O)c1sc2nc(C)c3c(c2c1N)CCCC3	2%	21*	-11%	55	15%
CCOc1cnc(-c2c(-c3c(Cl)cccc3Cl)noc2C)o1	?	-4	·	4	-14%[5.75 µM]
Cc1ccc(-c2nnc(N3CCC(C)CC3)c3ccccc23)cc1C	?	1	·	-10	13µM*
CC(=O)C1=C(O)C(=O)N(c2ccc(Br)cc2)C1c1ccc(Cl)cc1 (configuration not stated)	104%	1	-4%	·	-6%
COC(=O)c1c(NC(=O)CN2CCC3(O)CCCCC3C2c2ccc(F)cc2)sc(C)c1C (configuration not stated)	?	-2	?	14	8.3µM*
CC(C)Oc1ccc(S(=O)(=O)N2CCCCC2)cc1NC(=O)C1=COCCO1	8.3µM*	·	·	·	?
Cc1cc(/C=C2\SC(=S)NC2=O)cc(C)c1O	7%	15*	7%	37	15%
Cc1cc(OC(C)C(=O)NCc2ccccn2)c2c(C)cc(=O)oc2c1 (configuration not stated)	3.7µM*	-4	2%	8	1.7µM*
Cc1ccc(C=Nc2cccnc2N)cc1	-15%	19*	0%	13*	2%
